Results filed as inconclusive are left out. The source made the active and inactive calls. Calls come from the whole dose curve; as a rule, active = well fitted inhibition curve with a large enough effect; inconclusive = small, poorly fitted or top-dose-only effect; inactive = flat fitted curve, though single readings scatter. Where a SMILES comes first, the peptide text is derived from it. Bridges are numbered along the chain shown (N, C = ends). [ ]: non-standard residue; d: D form. The star is where a group is joined. X1 = CCC(C)C(N)C1=NC(C(=O)*)CS1; dOrn = NCCC[C@@H](N)C(=O)O

The text below walks through data of PubChem BioAssay (NCATS).
% is set by controls: 0 for no effect and ±100 for the full control effect.

Sequence of Phospholipid hydroperoxide glutathione peroxidase GPX4 (Homo sapiens) (P36969 whole entry, looked up): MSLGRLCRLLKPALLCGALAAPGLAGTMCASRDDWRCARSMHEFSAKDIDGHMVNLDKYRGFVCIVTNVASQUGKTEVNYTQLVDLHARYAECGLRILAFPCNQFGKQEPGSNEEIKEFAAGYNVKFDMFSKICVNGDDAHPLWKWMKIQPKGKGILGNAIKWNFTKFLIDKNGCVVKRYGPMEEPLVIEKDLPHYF

The target of the test is Phospholipid hydroperoxide glutathione peroxidase GPX4 (Homo sapiens) (UniProt P36969). The test is described as follows: Primary qHTS Assay for Inhibitors of Recombinant Selenoprotein Glutathione Peroxidase 4 (GPX4) (AID 1845192). Note: nearly all actives have a fitted effect of over 65% in size. As to conditions: recombinant GPX4, GR-coupled NADPH fluorescence, 15 min; series mostly up to 50 µM; activity change, negative = inhibition: at the top concentration. The gist of the method:
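qHTS, GR-coupled: GPX4 200 nM + cpd 30 min RT → GSH 1 mM, NADPH 0.5 mM, GR 100 nM → CHP 0.5 mM start; fluor 340/450 at t0 and t15 min; no-enzyme wells as control.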
For the compound `C[C@@H]1C(=O)O[C@H]2CC34[C@H]5C[C@@H](C(C)(C)C)C36[C@@H](OC(=O)[C@@H]6O)OC4(C(=O)O5)[C@]21O` (some centres not stated), the “activity change, negative = inhibition” value was 7.67% (inactive).
Take `CCC(C)C(N)C1=NC(C(=O)N[C@@H](CC(C)C)C(=O)N[C@H](CCC(=O)O)C(=O)N[C@H](C(=O)N[C@H]2CCCCNC(=O)[C@H](CC(N)=O)NC(=O)[C@@H](CC(=O)O)NC(=O)[C@H](Cc3cnc[nH]3)NC(=O)[C@@H](Cc3ccccc3)NC(=O)[C@H]([C@@H](C)CC)NC(=O)[C@@H](CCCN)NC2=O)[C@@H](C)CC)CS1` (some centres not stated) (X1-L[dE]IK[dOrn]I[dF]H[dD]N; lactam 4-C): the Potency entry was “inactive”.
In the case of `CC1(C)CCC(C)(C)c2cc3c(cc21)Sc1ccccc1N=C3c1ccc(C(=O)O)cc1`, the “activity change, negative = inhibition” value is 11.7% (inactive).
In the case of `C=C[C@@]1(C)CC(=O)C2[C@](C)(O1)[C@@H](OC(C)=O)[C@@H](O)[C@H]1C(C)(C)CCC[C@]21C` (some centres not stated), the “activity change, negative = inhibition” value was -2.51% [at 15.3 µM] (inactive).
The same measure, in the same setting: the value for `C[C@@H]1CCC2C(C)(C)[C@H](O)CC[C@]2(C)[C@@]12Cc1c(O)cc3c(c1O2)CN(CCO)C3=O` (some centres not stated) was -16.4% [at 27.8 µM] (inactive); that for `CC(C)(C)NCc1cc(Nc2ccnc3cc(Cl)ccc23)c2c(c1O)CCCC2` was -7.38% [at 0.409 µM] (inactive).
For the compound `CC12CCC3c4ccc(O)cc4CCC3C1CCC2OC1OC(C(=O)O)C(O)C(O)C1O` (configuration not stated), the result was inactive.
Take `COc1c(C)c2c(c(O)c1C/C=C(\C)CC/C=C(\C)CCC(=O)O)C(=O)OC2`: the “activity change, negative = inhibition” value was 0.917% [at 27.8 µM] (inactive).
For `O=C(O[C@H]1[C@@H]2C=CO[C@@H](O[C@@H]3O[C@H](CO)[C@@H](O)[C@H](O)[C@H]3O)[C@@H]2[C@@]2(CO)O[C@@H]12)c1ccc(O)cc1`, the “outcome” value was “inactive [at 27.8 µM]”.
On to `C[C@H]1[C@H](C)CC[C@]2(C(=O)O)CC[C@]3(C(=O)O)C(=CCC4[C@@]5(C)CC[C@H](O[C@@H]6O[C@H](C)[C@@H](O)[C@H](O)[C@H]6O)C(C)(C)C5CC[C@]43C)[C@H]12` (some centres not stated), for which the “activity change, negative = inhibition” value is -6.38% [at 15.3 µM] (inactive).
For the compound `CC1(O)CCC2C(C(=O)O)=COC(OC3OC(CO)C(O)C(O)C3OC(=O)/C=C/c3ccc(O)cc3)C21` (configuration not stated), the “outcome” value was “inactive [at 27.8 µM]”.
`C[C@]12CCC[C@](C)(C(=O)O)C1CCC13C=C(CO)C(CCC12)C3` (some centres not stated): the “activity change, negative = inhibition” value is -1.05% [at 27.8 µM] (inactive).
Take `CC(=O)OC[C@]12[C@H](OC(C)=O)C(=O)[C@@H]3[C@@H](OC(C)=O)[C@@]14O[C@@]3(C)COC(=O)c1cccnc1[C@@H](C)[C@H](C)C(=O)O[C@@H]([C@H](OC(C)=O)[C@@H]2OC(C)=O)[C@]4(C)O`: the “activity change, negative = inhibition” value was -13.9% [at 15.3 µM] (inactive).
Same read-out and setting: to `CC(C)[C@H]1CCC(CO)=C[C@@H]1/C=C(\CO)C(=O)O` belongs -8.94% (inactive); to `CCOC(=O)Nc1nc2ccccc2[nH]1`, 4.98% (inactive).
`NC(=O)[C@H]1CCCCc2c1[nH]c1ccc(Cl)cc21`: the “activity change, negative = inhibition” value is -4.71% [at 27.8 µM] (inactive).
Still for that read-out and setting: the value for `CC(C)(O)c1ccc2c(c1)C(O)CC1C(C)(C(=O)O)CCCC21C` (configuration not stated) was -5.62% [at 27.8 µM] (inactive); that for `O=C(O)c1n[nH]c2c1C[C@H]1C[C@@H]21` was 17.1% (inactive).
For the compound `CC(=O)N[C@H]1[C@H](O[C@H]2CC[C@@]3(C)C(CC[C@]4(C)C3CC=C3C5CC(C)(C)CC[C@]5(C(=O)O)[C@H](O[C@@H]5O[C@H](CO)[C@@H](O)[C@H](O)[C@H]5O)C[C@]34C)C2(C)C)O[C@H](CO[C@@H]2OC[C@H](O)[C@H](O)[C@H]2O[C@@H]2OC[C@@H](O)[C@H](O)[C@H]2O)[C@@H](O)[C@@H]1O` (some centres not stated), the “activity change, negative = inhibition” value was -1.42% [at 15.3 µM] (inactive).
Same read-out and setting: to `C[C@H]1CC[C@@]2(OC1)O[C@H]1CC3C4CC=C5C[C@H](O)C[C@@H](O[C@@H]6O[C@@H](C)[C@H](O)[C@@H](O)[C@H]6O[C@@H]6O[C@@H](C)[C@H](O)[C@@H](O)[C@H]6O)[C@]5(C)C4CC[C@]3(C)[C@H]1[C@@H]2C` (some centres not stated) belongs -12.2% [at 15.3 µM] (inactive); to `C=C1[C@@H]2CC[C@@]3(C)[C@H](c4ccoc4)OC(=O)C[C@]13O[C@H]1CC(=O)C(C)(C)[C@H](CC(=O)OC)[C@]12C`, 2.99% [at 27.8 µM] (inactive); to `CC(NC(=O)CC(=O)O)c1nc2ccccc2c(=O)[nH]1` (configuration not stated), 1.56% (inactive).
On the same count and under the same terms, the value for `O=S(=O)(Nc1ccc(C(O)(C(F)(F)F)C(F)(F)F)cc1)c1cccs1` was -5.61% (inactive); that for `O=C1[C@H](O[C@@H]2O[C@H](CO)[C@@H](O)[C@H](O)[C@H]2O)Oc2ccccc2N1O` was -8.6% [at 27.8 µM] (inactive).
Regarding `CC[C@H]1OC(=O)C[C@@H](O)[C@H](C)[C@@H](O[C@@H]2O[C@H](C)[C@@H](O)[C@H](N(C)C)[C@H]2O)[C@@H](CCN2C[C@H](C)C[C@H](C)C2)C[C@@H](C)C(=O)/C=C/C(C)=C/[C@@H]1CO[C@@H]1O[C@H](C)[C@@H](O)[C@@H](OC)[C@H]1OC`, the Potency result is “inactive”.
Take `CC(=O)N1c2ccccc2C2(O)CC3C(=O)NC(CC(C)C)C(=O)N3C12` (configuration not stated): the “activity change, negative = inhibition” value was -1.97% [at 27.8 µM] (inactive).
On the same count and under the same terms, the value for `CC(=O)O[C@H]1C[C@@H]2[C@]3(CC[C@]4(C)[C@@H](C5(C)CCC(C(C)(C)O)O5)[C@@H](O)C[C@@]24C)C[C@@]32CC[C@H](O[C@@H]3OC[C@@H](O)[C@H](O)[C@H]3O)C(C)(C)[C@H]12` (some centres not stated) was -9.67% [at 15.3 µM] (inactive).
On to `CC(=O)O[C@H]1[C@H](Oc2ccccc2COC(=O)C2(O)C=CCCC2=O)O[C@H](CO)[C@@H](O)[C@@H]1O` (some centres not stated), for which the “outcome” value was “inactive [at 27.8 µM]”.
On to `C[C@@H]1C(=O)O[C@H]2CC34[C@H]5C[C@@H](C(C)(C)C)C36[C@@H](OC(=O)[C@@H]6O)O[C@@]4(C(=O)O5)[C@]21O` (some centres not stated), for which the “activity change, negative = inhibition” value was -12.6% [at 27.8 µM] (inactive).
Same read-out and setting: the value for `O=C(c1ccc(F)cc1)C1CCN(CCn2c(=O)nc3n(c2=O)CCCC3)CC1` was 4.08% (inactive).
For `CC1=C(C)C(=O)OC(C(C)(O)C2CCC3C4CC=C5CC(OC6OC(COC7OC(CO)C(O)C(O)C7O)C(O)C(O)C6O)CC(O)C5(C)C4CCC32C)C1` (configuration not stated), the “outcome” value is “inactive [at 15.3 µM]”.
Regarding `CCc1c(CC(N)=O)c2cc(OCCCP(=O)(O)O)ccc2n1Cc1ccccc1`, the “activity change, negative = inhibition” value is 5.77% (inactive).
